Test results from the supplement of paper PMC7411640.
Structures can show the parent of a compound that is named as a salt.

Test system: MDA-MB-468
Assay: phospho-S6 immunofluorescence (DAPI-normalised), per-plate z-score; higher = higher phospho-S6 signal (less pathway suppression)
Settings: 24 h
Description: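 GPCR-targeted compound library (MedChemExpress HY-L006) tested on MDA-MB-468 PTEN-null TNBC cells in 384-well plates at 0.1, 1 or 10 uM, combined with vehicle, GDC0941 450 nM or lapatinib 1 uM, for 24 h. Phospho-S6 (S240/244) immunofluorescence normalised to DAPI and expressed as a per-plate z-score; values are the mean of biological triplicates.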

| Compound | phospho-S6 immunofluorescence (z-score) (co-treatment: GDC0941 450 nM) | phospho-S6 immunofluorescence (z-score) (co-treatment: lapatinib 1 uM) | phospho-S6 immunofluorescence (z-score) (co-treatment: vehicle) |
| --- | --- | --- | --- |
| Cc1noc(-c2ccc(-c3ccc(CC(=O)O)cc3)cc2)c1NC(=O)OC(C)c1ccccc1Cl (centres undefined) (compound 10 µM) | 0.23 | 0.28 | 0.02 |
| CC(C)(C)NC[C@H](O)COc1nsnc1N1CCOCC1 [(S)-Timolol (Maleate)] (compound 10 µM) | -0.17 | 0.33 | -0.06 |
| CCN1CCCC1CNC(=O)c1cc(S(=O)(=O)CC)c(N)cc1OC (centres undefined) [Amisulpride] (compound 10 µM) | 0.37 | 0.58 | 0.83 |
| C[C@H](NC(=O)c1cc(Cl)ccc1Oc1ccc(F)cc1)c1ccc(C(=O)O)cc1 (compound 10 µM) | -0.64 | 0.18 | 0.3 |
| CN1CCN2c3ccccc3Cc3ccccc3C2C1 (centres undefined) [Mianserin (hydrochloride)] (compound 10 µM) | 1 | -0.76 | 1.67 |
| COCCc1ccc(OCC(O)CNC(C)C)cc1 (centres undefined) [Metoprolol (Succinate)] (compound 10 µM) | 0.44 | -0.38 | 1.15 |
| COc1cccc(CCc2ccccc2OCC(CN(C)C)OC(=O)CCC(=O)O)c1 (centres undefined) [Sarpogrelate (hydrochloride)] (compound 10 µM) | 0.63 | -0.51 | -0.15 |
| CN1CCN(C2=Nc3cc(Cl)ccc3Nc3ccccc32)CC1 [Clozapine] (compound 10 µM) | -0.16 | -0.32 | -0.32 |
| CC#C[C@]1(O)CC[C@H]2[C@@H]3CCC4=CC(=O)CCC4=C3[C@@H](c3ccc(N(C)C)cc3)C[C@@]21C [Mifepristone] (compound 10 µM) | -2.47 | 1.14 | -0.01 |
| CC1(C)O[C@@H]2C[C@H]3[C@@H]4C[C@H](F)C5=CC(=O)C=C[C@]5(C)[C@@]4(F)[C@@H](O)C[C@]3(C)[C@]2(C(=O)CO)O1 [Fluocinolone (Acetonide)] (compound 10 µM) | -0.92 | 0.83 | -0.53 |
| CCN(CC)CCNC(=O)c1cc(Cl)c(N)cc1OC [Metoclopramide (hydrochloride hydrate)] (compound 10 µM) | -0.35 | 0.77 | 0.05 |
| Cc1cc(Cn2cnc3c2CC(C(=O)O)N(C(=O)C(c2ccccc2)c2ccccc2)C3)ccc1N(C)C (centres undefined) (compound 10 µM) | -0.71 | 0.17 | 0.29 |
| CCc1cc(/C(C)=N/OCc2ccc(C3CCCCC3)c(C(F)(F)F)c2)ccc1CN1CC(C(=O)O)C1 [Siponimod] (compound 10 µM) | -0.49 | 0.38 | 0.15 |
